PubChem BioAssay (NCI)
The panel holds about 83,000 compounds, 20% with a hit somewhere; the sample as a whole holds those more often.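 Negative percent growth values reflect cell death: -40 means 40% of the cells present at the start died, and -100 means all died.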 Unmarked numbers belong to inactive results. Calls of active or inactive are those of the source. The calls were made as follows: active = growth percent below 10; inactive = the rest.

What was measured:
Assay in all cases: NCI-60 one-dose screen, 48 h (100 = growth as untreated, 0 = no growth, -100 = all killed)
Conditions in all cases: 10 µM unless noted
DU-145 prostate = system: DU-145 prostate
K-562 leukemia = system: K-562 leukemia
MALME-3M melanoma = system: MALME-3M melanoma
MDA-MB-231 breast = system: MDA-MB-231 breast
RXF 393 renal = system: RXF 393 renal
SF-268 CNS = system: SF-268 CNS
SF-295 CNS = system: SF-295 CNS
UACC-257 melanoma = system: UACC-257 melanoma
M14 melanoma = system: M14 melanoma
HCT-15 colon = system: HCT-15 colon
HT29 colon = system: HT29 colon
SNB-19 CNS = system: SNB-19 CNS
U251 CNS = system: U251 CNS
PC-3 prostate = system: PC-3 prostate
SK-MEL-5 melanoma = system: SK-MEL-5 melanoma
UACC-62 melanoma = system: UACC-62 melanoma
LOX IMVI melanoma = system: LOX IMVI melanoma
SK-MEL-28 melanoma = system: SK-MEL-28 melanoma
SNB-75 CNS = system: SNB-75 CNS

SMILES | growth (DU-145 prostate) | growth (K-562 leukemia) | growth (MALME-3M melanoma) | growth (MDA-MB-231 breast) | growth (RXF 393 renal) | growth (SF-268 CNS) | growth (SF-295 CNS) | growth (UACC-257 melanoma) | growth (M14 melanoma) | growth (HCT-15 colon) | growth (HT29 colon) | growth (SNB-19 CNS) | growth (U251 CNS) | growth (PC-3 prostate) | growth (SK-MEL-5 melanoma) | growth (UACC-62 melanoma) | growth (LOX IMVI melanoma) | growth (SK-MEL-28 melanoma) | growth (SNB-75 CNS)
CC/C(=C(\c1ccc(O)cc1)c1ccc(OCCN(C)CCN(C)C(=O)CCCCC(=O)c2c(C)[nH]c(/C=C3\N=C(c4ccc[nH]4)C=C3OC)c2C)cc1)c1ccccc1 | 65.8% | 42.9% | 116% | 35.1% | 83% | 75.9% | 89.2% | 99.8% | 39.7% | 60% | 29.3% | 114% | 72% | 61.2% | 77.8% | 95.4% | 44.9% | 89.7% | –
O=C(COCc1c(-c2ccccc2)no[n+]1[O-])Nc1ccc(C(=O)/C=C/c2ccc3c(c2)OCO3)cc1 | 116% | 92.4% | 123% | 101% | 95.9% | 97.9% | 103% | 93.3% | 109% | 104% | 132% | 97.3% | 107% | 76.3% | 94.4% | 97.5% | 68.3% | 112% | –
COc1cc(C2C(C(=O)c3cccs3)=C(O)C(=O)N2CCN2CCOCC2)cc(OC)c1OC (stereo not drawn) | 106% | 116% | 107% | 111% | 100% | 97.9% | 100% | 108% | 99.6% | 102% | 103% | 103% | 94.7% | 95.4% | – | 106% | – | 104% | 91.6%
COC(/C=C/c1ccc([N+](=O)[O-])cc1)OC | 119% | 105% | 109% | 91.2% | 87.5% | 106% | 106% | 90.8% | 77.2% | 116% | 94.7% | 91.2% | 74.5% | 95.1% | 98.3% | 89.9% | 8.46% (active) | 93.5% | –
NCc1cn2cc(Cl)sc2n1 | 114% | 95% | 103% | 112% | 98.9% | 111% | 102% | 105% | 108% | 98.6% | 105% | 112% | 93.2% | 92.3% | 103% | 110% | – | 104% | 92.6%
CN(C)c1ccc(C2Nc3ccccc3-n3cccc32)cc1 (stereo not drawn) | 114% | 121% | 99.6% | 96.5% | 98.5% | 103% | 102% | 111% | 99.1% | 89.7% | 99.9% | 94.7% | 95.6% | 66.4% | – | 79% | 103% | 107% | 107%
CNCc1cccc2c1OCCOCCOCCN(C)S(=O)(=O)c1ccc(cc1)-c1cnc(N)c(n1)C(=O)N2 | 47.4% | 1.1% (active) | 9.53% (active) | 69.1% | -54.8% (active) | 69.4% | 87.6% | 63.4% | 37.3% | 11.4% | 13.2% | 93.3% | 12.8% | 54.1% | 82.5% | 29.4% | -16% (active) | 68% | –
C=C1CC[C@@H]2[C@](C)(COC(C)=O)[C@H](OC(C)=O)CC[C@@]2(C)[C@@H]1CC(Nc1ccc(S(=O)(=O)Nc2ccc(Cl)nn2)cc1)C1=CCOC1=O (stereo partly drawn) | 40.2% | 6.81% (active) | 55.3% | 23.8% | -13.4% (active) | 43.3% | 92.8% | 44% | 10.7% | -18.4% (active) | -18.3% (active) | 76% | -41.2% (active) | 38.4% | – | -50% (active) | -84.6% (active) | 6.66% (active) | 25.2%
COc1cnc2c(c1)C(=O)c1c-2n(CCCBr)c(=O)c2cc([N+](=O)[O-])ccc12 | 7.11% (active) | 11.7% | -2.44% (active) | 24.3% | -10.8% (active) | 9.06% (active) | -11.3% (active) | -32.3% (active) | 3.34% (active) | – | 0.984% (active) | 22.3% | -22.4% (active) | 4.1% (active) | -82.6% (active) | -62.3% (active) | -54.2% (active) | 16.3% | 13.5%
Cc1nn(-c2nc3ccccc3[nH]2)c2c1C(c1ccc3c(c1)OCO3)CC(=O)N2 (stereo not drawn) | 30.7% | -14.8% (active) | 27.7% | 40.8% | 8.03% (active) | 19.3% | -36.3% (active) | 69.1% | 42.5% | 47.6% | 34.7% | 49% | 30.5% | 21.6% | 12.4% | 27.3% | – | 82.3% | –
Nc1nc2c(c3ncccc13)C(c1ccc(Cl)c(Cl)c1)Cc1ncccc1-2 (stereo not drawn) | 35.5% | 11% | 47.1% | 28.9% | -25.4% (active) | 44.8% | 1.19% (active) | 35.4% | 20% | 18.2% | 6.39% (active) | 32.1% | 16.9% | 19.5% | 19.8% | 26.6% | 28% | 49.2% | –
COc1ccc(-c2cnoc2-c2cc(OC)c3c(c2)OCCO3)cc1 | -9.77% (active) | 6.93% (active) | 62.8% | -23.8% (active) | 32.3% | 19.9% | 9.28% (active) | 69.7% | 7.58% (active) | 4.48% (active) | 1.26% (active) | 29.5% | -17% (active) | – | -27.8% (active) | 13.4% | 17.4% | 50.9% | 13.2%
N#CC1=C(N)Oc2c(ccc3ccccc23)C1c1cccs1 (stereo not drawn) | -21.2% (active) | 0.938% (active) | 36.4% | -9.69% (active) | 8.35% (active) | 9.29% (active) | 24.7% | 75.1% | 17.3% | 13.5% | 5.33% (active) | 49.7% | 13.3% | 22.5% | -35.9% (active) | 29.3% | – | 41.1% | –
COc1ccc(CN(c2ccc(C)cc2)C2OC(=O)c3ccccc32)cc1OC (stereo not drawn) | 115% | 99.6% | 104% | 117% | 104% | 113% | 100% | 95% | 110% | 96.3% | 97.9% | 96.5% | 86.3% | 90.6% | – | 94.9% | 93.2% | 108% | 90.3%
CC(=O)Oc1ccc(Nc2c3ccccc3nc3ccccc23)cc1 | 8.74% (active) | 6.78% (active) | -33.2% (active) | 23.6% | -2.55% (active) | 22% | -21.8% (active) | -25.7% (active) | 20.7% | 1.67% (active) | -38.4% (active) | 16.1% | 8.7% (active) | 7.48% (active) | – | -45.3% (active) | -34.8% (active) | 25.8% | 2.16% (active)
CS(=O)(CCCCN=C=S)=NC(=O)c1c(F)c(F)c(F)c(F)c1F (stereo not drawn) | 91.1% | 60.8% | 58.7% | 91.8% | 94.2% | 101% | 97.8% | 83.5% | 98.4% | 59.4% | 90.2% | 90.4% | 89.6% | 88.6% | 98.7% | 88.7% | 60.6% | 97.6% | –
C=C1CCC2C3(C)COC(c4ccc(SC)cc4)OC3CCC2(C)C1C/C=C1/C(=O)OCC1O (stereo not drawn) | 88.1% | 20.1% | 100% | 87.9% | 42.6% | 88.7% | 81.9% | 91.5% | 69.3% | 68.7% | 34.4% | 109% | 60.7% | 57.6% | 65.3% | 66.3% | 23.3% | 104% | –
